From PubChem
The entries come from a sample that favours hits as a whole.
LASV entry inh = blocks Lassa virus binding to or entry into cells; Lassa virus pseudotype entry inhibition, cell reporter; Potency, µM (highest dose often 37.9 µM), actives largely listed as inhibitors; 300,000 tested, 1.2% active; AID 540256; calls by dose curve; tested in HEK293 cells; note: nearly all actives have a fitted effect of over 50% in size
VACV Venus inh = vaccinia inhibition (Venus reporter). 330,000 tested, 0.46% active. Potency, µM (series often up to 36.5 µM), hits mostly inhibitors. Vaccinia virus Venus reporter expression, fluorescence; calls by dose curve; tested in A549 cells; note: nearly all actives have a fitted effect of over 30% in size
Marburg entry inh = inhibitors of Marburg virus binding or cell entry. Potency, µM (doses to about 37.8 µM), hits mostly inhibitors. Marburg virus pseudotyped entry inhibition, cell reporter. AID 540276. 300,000 tested, 1.8% active; calls by dose curve; tested in HEK293 cells
VACV mCherry inh = vaccinia inhibition (mCherry reporter). Vaccinia virus mCherry reporter infection, fluorescence. Potency, µM (highest dose often 36.5 µM), usual class: inhibitors. 310,000 tested, 0.63% active. AID 720579; calls by dose curve; tested in A549 cells; note: nearly all actives have a fitted effect of over 35% in size
CHX counter = counter-screen for Shiga toxin inhibitors: cycloheximide protein synthesis inhibition; max response, %; 300,000 tested, 12% active; cell reporter, cycloheximide protein synthesis inhibition counterscreen; in the data active = max response mostly above about 13%, no sharp cut-off; inactive = mostly below about 14%; note: read at 38.3 µM for the half of the compounds with a filed dose
Shiga toxin inh = inhibitors of Shiga toxin in Vero cells; 290,000 tested, 9.2% active; AID 2315; Vero cells, Shiga toxin protein synthesis inhibition reporter; inhibition, % at 38.7 µM; in the data active = inhibition mostly above about 28%, no sharp cut-off; inactive = mostly below about 43%
Hits are given with their value; i = inactive; ? = inconclusive; nt = not tested or not shown; + = active, no number.

SMILES	LASV entry inh	VACV Venus inh	Marburg entry inh	VACV mCherry inh	CHX counter	Shiga toxin inh
Cc1cc(C)cc(OCc2ccc(C(=O)O)o2)c1	i	nt	i	nt	9.3	i
Cc1csc(NC(=O)c2cccc(C)c2C)n1	i	i	?	nt	38	i
CN(C)c1cccc(C(=O)N/N=C/c2ccsc2)c1	?	i	?	i	67.0	80.3
CCOC(=O)c1sc2nc(CSc3ccccc3)nc(N3CCC(C(N)=O)CC3)c2c1C	i	10µM	?	11.2µM	i	i
O=C(CSc1nccn1-c1ccc(F)cc1)Nc1ccc(OC(F)(F)F)cc1	i	i	nt	i	nt	nt
CCOc1ccc(CCN2C(=S)N([C@@H](CC(C)C)CN3CCCC3CN3C(=S)NC[C@@H]3Cc3ccc(O)cc3)C[C@@H]2Cc2ccc(O)cc2)cc1 (stereo not given in full)	nt	10µM	nt	?	nt	nt
COc1ccc2c(c1)C13CCCCC1C(C2)N(C)CC3 (stereo not given)	?	nt	11µM	nt	nt	nt
COc1ccc(/C=C/C(=O)NCc2cccnc2)cc1	i	i	i	i	i	i
CCOC(=O)c1ccc(NC(=O)c2cccc3c(=O)c4c([nH]c23)CCCC4)cc1	?	i	?	i	nt	nt
CN(C)/C=C(\C#N)S(=O)(=O)c1ccccc1	nt	i	nt	i	i	i
C#CCn1cc(Cl)cc(C(=O)Nc2ccccc2)c1=O	nt	i	nt	i	17	i
CCN(CC)CCCNC(=O)c1nn(-c2ccc(OC)cc2)c(=O)c2c1c1ccccc1n2C	i	i	i	i	nt	nt
COc1ccc(-n2c(CCC(=O)O)ccc2-c2ccccc2)cc1	?	i	nt	i	i	i
COc1ccccc1NC(=O)CSc1nnc(-c2ccncc2)o1	i	nt	i	nt	i	i
CCOC(=O)C1CCN(C(=O)c2ccc(OC3CCN(C(=O)CCOC)CC3)cc2)CC1	i	i	i	i	i	i
COc1ccc([N+](=O)[O-])cc1CSc1nnc(NC(C)=O)s1	i	i	i	i	i	i
COc1ccc(C2/C=C\CN(C(=O)OCC3c4ccccc4-c4ccccc43)CC(=O)N2Cc2cccc(F)c2)cc1 (stereo not given)	nt	i	nt	i	i	i
O=C(Nc1ccc(S(=O)(=O)N2CCCC2)cc1)c1ccc(CN2CCc3ccccc3C2)cc1	?	?	?	?	i	i
CCOc1cc(/C=C/C(=O)Nc2ccc(C(=O)NCCN(CC)CC)cc2)ccc1OCC(C)C	?	nt	18µM	nt	i	i
Cc1ccc(NC(=O)N/C=C/c2ccc(Cl)cc2)cc1	i	i	?	i	i	i
O=C(/C=C/c1cccs1)c1ccco1	i	i	i	i	nt	nt
COc1ccc(NC(=O)CSc2nnc(Cc3ccccc3)c(=O)n2N)cc1OC	i	i	i	i	nt	nt
Cc1cnc(NC(=O)Nc2ccc(Cl)cc2)s1	nt	nt	nt	nt	56.6	152.6
CC1CCC2(CC1)NC(=O)N(NC(=O)CCl)C2=O (stereo not given)	i	?	i	15.8µM	i	i
CN(C)c1ccc(NC(=O)CN2CCc3ccccc3C2)cc1	?	i	?	i	36.3	92.3
SMILES	LASV entry inh	VACV Venus inh	Marburg entry inh	VACV mCherry inh	CHX counter	Shiga toxin inh
Cc1ccc(NC(=O)C2CC2C)c(Cl)c1 (stereo not given)	nt	nt	nt	nt	30.0	i
Cc1cc(C)nc(N/N=C/c2ccccc2OCc2ccc([N+](=O)[O-])cc2)n1	i	i	?	i	i	59
CN=C1S/C(=C\c2ccc(O)c(OC)c2)C(=O)N1C	?	i	i	i	nt	nt
CCc1ccc(OCC(=O)N/N=C\c2ccco2)c([N+](=O)[O-])c1	i	i	i	i	16.4	+
COc1ccc(CCNC(=O)c2ccc(SC)cc2OC)cc1	i	i	?	i	i	i
CC(C)OC(=O)c1c(NC(=O)COc2cccc(Br)c2)sc2c1CCCC2	i	i	nt	i	nt	nt
Cc1ccc2c(c1)C(=O)[C@]1(O)CCN(c3ccccc3)C1=N2	nt	nt	nt	nt	i	i
CC12CCCc3c(O)cc(=O)n(c31)-c1ccccc12 (stereo not given)	i	i	i	i	i	i
O=C(N/N=C/c1c[nH]c2ccccc12)c1cc(-c2ccc3ccccc3c2)n[nH]1	?	?	?	?	49	64
Cc1cc2n(n1)CCC(=O)N2Cc1ccc(C(=O)Nc2ccc(Br)c(C)c2)cc1	i	i	nt	i	nt	nt
O=C(Nc1nc(-c2ccco2)cs1)c1ccccc1	?	i	i	nt	32	i
CSc1ccc(NC(=O)NCc2cccnc2)cc1	?	i	?	i	28	39
CCCC(=O)OC1(C(=O)CO)CCC2C3CCC4=CC(=O)CCC4(C)C3C(O)CC21C (stereo not given)	nt	nt	nt	nt	i	i
O=C(Nc1cnn(Cc2ccc(Cl)cc2)c1)c1ccc([N+](=O)[O-])cc1	?	?	11µM	?	i	i
CCCOc1ccc(/C=C/C(=O)Nc2ccc([N+](=O)[O-])cc2)cc1	?	i	1.8µM	i	i	i
O=C(Nc1nc2ccc(S(=O)(=O)N3CCCC3)cc2s1)c1ccco1	i	i	?	i	i	i
COc1cccc(NC(c2nnc(-c3ccccc3)o2)c2ccc(F)cc2Cl)c1 (stereo not given)	i	i	i	i	nt	nt
CC1(C(=O)OCC(=O)NC(=O)NCc2ccccc2)CC1(Cl)Cl (stereo not given)	?	i	i	i	i	i
CC(C)(C)C(=O)Nc1ccc2nc(SCCOc3ccccc3Cl)sc2c1	?	i	i	i	nt	nt
O=C(Nc1ccc(N2CCCCC2)cc1)c1ccccc1	7.3µM	i	?	i	i	88
CN(Cc1ccco1)C(=O)c1cc(NC(=O)C2CCC2)c2c(c1)nc(-c1ccncc1)n2C	nt	i	nt	i	nt	nt
CCOC(=O)c1ccc(NC(=S)N2CCSC2c2ccc(Br)cc2)cc1 (stereo not given)	i	i	i	i	13	i
CC1=C(C(=O)Nc2ccc(F)cc2)C(c2ccc(N(C)C)cc2)NC(=O)N1 (stereo not given)	i	i	i	i	nt	nt
COc1ccc(NC(=O)Cn2c(=O)n(-c3cccc(C)c3)c(=O)c3c2c2cc(C)ccc2n3C)cc1Cl	?	i	i	i	nt	nt
Cc1[nH]n(-c2ccccc2)c(=O)c1C=NC1CCCCCC1	i	nt	i	nt	20.0	i
SMILES	LASV entry inh	VACV Venus inh	Marburg entry inh	VACV mCherry inh	CHX counter	Shiga toxin inh
Cc1ccc(Oc2cnc3ccccc3n2)cc1	?	nt	i	nt	58.2	102.8
CCOC(=O)c1cccc(NC(=O)c2cnc3ccccc3n2)c1	i	i	i	nt	35	i
Fc1ccc(-c2cn3cc(C(F)(F)F)cc(Cl)c3n2)cc1	?	nt	?	nt	28	103
O=C(CSc1nnc(NC2CCCCC2)s1)Nc1ccc2c(c1)C(=O)c1ccccc1C2=O	nt	nt	nt	nt	42	66
Cc1ccc(NS(=O)(=O)c2cc3c4c(cccc4c2)C(=O)NC3=O)cc1C	?	10µM	?	13µM	i	i
CCCCn1cc(S(=O)(=O)c2ccc(C)c(C)c2)c(=O)c2cc(F)c(N3CCN(C)CC3)cc21	?	i	nt	i	nt	nt
COc1ccc(N(CC(=O)Nc2ccccc2C(N)=O)S(=O)(=O)c2ccc(C)c([N+](=O)[O-])c2)cc1	i	nt	?	nt	23.4	i
O=C(CN1CCOCC1)c1ccc(Br)cc1	i	i	i	i	i	i
